Screening results: PubChem, National Center for Advancing Translational Sciences (NCATS)
In the library only some 12% were active in any assay of this set; here they are far more common.
NS1 inh – influenza NS1 inhibition; Potency, µM (doses to about 46.1 µM); 0.4% of 270,000 active; note: actives are rising curves; nearly all actives have a fitted effect of over 50% in size
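Compounds were scored for reversing the slow growth caused by influenza A NS1 in S. cerevisiae, measured by optical density at 600 nm. Assay medium contained 2% galactose at pH 6.0; NS1-free yeast of the same strain were the positive control.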
Shiga toxin inh – inhibitors of Shiga toxin in Vero cells. Vero cells, Shiga toxin protein synthesis inhibition reporter. inhibition, % at 38.7 µM. 9.2% of 290,000 active; in the data active = inhibition mostly above about 28%, no sharp cut-off; inactive = mostly below about 43%
SARS PLP yeast – inhibitors of SARS-CoV papain-like protease in yeast | 0.19% of 330,000 active | Potency, µM (top dose mostly 32.9 µM), hits mostly activators | AID 485353 | S. cerevisiae expressing SARS-CoV PLpro, growth rescue; note: nearly all actives have a fitted effect of over 55% in size
CHX counter – counter-screen for Shiga toxin inhibitors: cycloheximide protein synthesis inhibition. cell reporter, cycloheximide protein synthesis inhibition counterscreen. max response, %. 12% of 300,000 active; in the data active = max response mostly above about 13%, no sharp cut-off; inactive = mostly below about 14%; note: read at 38.3 µM for the half of the compounds with a filed dose
NS1 inh valid – validation of influenza NS1 protein function inhibitors; shares compounds with NS1 inh; influenza NS1 function cell assay, 15-point titration; activity change, negative = inhibition, % at 32.9 µM; 1,400 tested, under 10 active; AID 492980
Flu PR8 replic – influenza virus titer reduction, NS1 project; shares compounds with NS1 inh; MDCK infected influenza A/PR/8/34, virus titer TCID50; hits give low values; virus titer (log TCID50), log10 TCID50 at 5 µM; 30% of 95 active; AID 504647; call rule not given here
Of the large screens only hits and unclear results are named; the others gave an inactive call (follow-up assays come after a bar, where shown). Unless noted, calls come from the whole dose curve.

Fc1ccc(/C=N/NC(=S)Nc2ccc(Cl)cc2Cl)cc1	none
COc1cccc(N2CC(O)=C(c3ccccc3)C2=N)c1	NS1 inh 7.1µM | NS1 inh valid inactive
CC1=NN=C(c2ccc(N)cc2)c2cc3c(cc2C1)OCO3	NS1 inh 35µM (no result: Shiga toxin inh, SARS PLP yeast, CHX counter) | NS1 inh valid inactive
O=C(Cn1cnc([N+](=O)[O-])n1)NCc1ccccc1	NS1 inh 3.5µM | NS1 inh valid inactive
CCN(CC)S(=O)(=O)c1ccc(C)c(C(=O)Oc2cccc(-c3cnc4ccccc4n3)c2)c1	none
O=C(/C=C/c1cccnc1)c1cccc(O)c1	NS1 inh inconclusive | NS1 inh valid inconclusive
Clc1ccc(OCCCCCN2CCCC2)c(Br)c1	none
CC(C)[C@H](NC(=O)c1ccccc1)C(=O)OCC(=O)NCCc1ccc(F)cc1	none
Cc1ccc(C(CNS(=O)(=O)c2ccc(Cl)cc2)N2CCN(C)CC2)cc1 (centres undefined)	none (no result: NS1 inh, Shiga toxin inh, CHX counter)
O=C1C=CC(=O)C(C2=C3C(=O)N(CCc4ccccc4)CC(=O)N3CCC2)=C1	NS1 inh 14µM | NS1 inh valid inactive
CCOC(=O)c1c(C)[nH]c(C(=O)CN2C(=O)NC(C)(c3ccc4ccccc4c3)C2=O)c1C (centres undefined)	NS1 inh inconclusive | NS1 inh valid inactive
Cc1ccc(C(=O)Nc2sc3c(c2C(=O)O)CCC(C)C3)o1 (centres undefined)	none (no result: NS1 inh, Shiga toxin inh, CHX counter)
CCCCC/C=C\C/C=C\C/C=C\C/C=C\CCCC(=O)NCC(=O)O	NS1 inh 18µM (no result: Shiga toxin inh, SARS PLP yeast, CHX counter) | NS1 inh valid inactive
O=C(Nc1ccc(NS(=O)(=O)c2ccccc2)cc1)c1cccnc1	none
COc1cccc(-c2nc(NC3CCCC3)c3ccccc3n2)c1O	none
O=[N+]([O-])c1cc(S(=O)(=O)N2CCOCC2)ccc1OCc1cccc(Cl)c1	none (no result: NS1 inh, Shiga toxin inh, CHX counter)
COc1cc(Cl)cc(C(c2c(C(=O)O)[nH]c3ccccc23)c2c(C(=O)O)[nH]c3ccccc23)c1O	NS1 inh 2.5µM | NS1 inh valid inactive
O=C(NCc1ccco1)c1ccc(CS(=O)Cc2cccc(Cl)c2)o1 (centres undefined)	none
N#CCCn1cc(C(CC(=O)c2ccc(Br)cc2)C(=O)O)c2ccccc21 (centres undefined)	NS1 inh 8.9µM | NS1 inh valid inactive
CC(C)(C)c1nnc(N/N=C/c2ccccc2)n(N)c1=O	NS1 inh inconclusive, CHX counter 11 | NS1 inh valid inconclusive
Cc1cc(C)cc(NC(=O)CSc2nc3c(oc4ccccc43)c(=O)n2-c2ccccc2)c1	NS1 inh 5µM | NS1 inh valid inconclusive
Cc1ccnc(NS(=O)(=O)c2ccc(NC(=O)CN3C(=O)c4ccccc4S3(=O)=O)cc2)n1	none (no result: NS1 inh, Shiga toxin inh, CHX counter)
Cc1ccc(-c2csc(NC(=O)c3cccc([N+](=O)[O-])c3)n2)cc1	NS1 inh 5µM | NS1 inh valid inactive
CC1(C)C(Cl)C(=O)C(C(=O)c2ccccc2)C(=O)C1Cl (centres undefined)	none
Cc1cc2cc(CN3C(=O)c4ccccc4C3=O)ccc2n1C	NS1 inh inconclusive | NS1 inh valid inactive
Cc1c(NC(=O)C2CCCN2S(=O)(=O)c2ccccc2)c(=O)n(-c2ccccc2)n1C (centres undefined)	NS1 inh 7.1µM | NS1 inh valid inactive
O=C(Nc1nc2nccc(-c3ccccc3)n2n1)c1ccc(F)cc1	none
O=C(c1cc2ccccc2o1)N1CCN(S(=O)(=O)c2cccs2)CC1	NS1 inh 10µM | NS1 inh valid inactive
CC(C)C[C@H](NC(=O)[C@@H]1CCCN1C(=O)[C@H](Cc1ccccc1)NC(=O)[C@H](C)NC(=O)[C@H](CCC(=O)O)NC(=O)[C@H](C)NC(=O)[C@H](CO)NC(=O)[C@H](CCC(=O)O)NC(=O)[C@H](CC(=O)O)NC(=O)[C@H](CCC(=O)O)NC(=O)[C@H](C)NC(=O)CNC(=O)[C@H](CC(N)=O)NC(=O)[C@@H]1CCCN1C(=O)[C@H](Cc1ccc(O)cc1)NC(=O)[C@@H](NC(=O)[C@H](CCCCN)NC(=O)[C@@H](NC(=O)[C@@H]1CCCN1C(=O)[C@@H](N)CCCNC(=N)N)C(C)C)C(C)C)C(=O)N[C@@H](CCC(=O)O)C(=O)N[C@@H](Cc1ccccc1)C(=O)O	none (no result: NS1 inh, SARS PLP yeast)
Cc1ccc(-c2nc3cccnc3s2)cc1NC(=O)c1ccco1	none (no result: Shiga toxin inh, SARS PLP yeast, CHX counter)
CCOC(=O)CSc1nc2ccc(N3CCOCC3)cc2c(=O)n1Cc1ccc2c(c1)OCO2	NS1 inh inconclusive | NS1 inh valid inactive
NC(=O)NCCC1=CCCCC1	none
Cc1ccc(-n2c(SCC(N)=O)nc3c(oc4ccccc43)c2=O)cc1	none
O=C(Cc1c[nH]c2ccccc12)NCc1ccncc1	none (no result: SARS PLP yeast)
COc1cc(/C=C/C(=O)Nc2nnc(CC(C)C)s2)cc(OC)c1OC	NS1 inh inconclusive | NS1 inh valid inactive
CS(=O)(=O)c1ccc(-c2cn3cc(C(=O)O)ccc3n2)cc1	none (no result: NS1 inh)
COc1ccccc1C(=O)N(Cc1sccc1C)C1CCS(=O)(=O)C1 (centres undefined)	NS1 inh 3.2µM | NS1 inh valid inactive
CC1CC(C)CN(C(=O)c2ccc(S(=O)(=O)N3CCCC3)cc2)C1 (centres undefined)	none
CCOc1cc2[nH]c(=O)n(CC3CCC(C(=O)NCCCOC)CC3)c(=O)c2cc1OCC (centres undefined)	NS1 inh 8.9µM | NS1 inh valid inactive
CCCC1(c2ccccc2)NC(=O)N(CC(=O)c2[nH]c(C)c(C(=O)OCC)c2C)C1=O (centres undefined)	NS1 inh inconclusive | NS1 inh valid inactive | Flu PR8 replic 6.7
Oc1ccc(/C=N/Nc2ncnc3c2ncn3Cc2ccccc2)cc1O	NS1 inh 14µM, SARS PLP yeast inconclusive | NS1 inh valid inactive
COc1ccccc1N1CCN(C2CCCN(C(=O)c3cscn3)C2)CC1 (centres undefined)	NS1 inh inconclusive | NS1 inh valid inactive
COC(=O)c1nc(N)sc1-c1ccc(Cl)cc1	none (no result: NS1 inh)
CC(C)c1nc2n[nH]c(N)c2c2c1CSC(C)(C)C2	NS1 inh 5.6µM | NS1 inh valid inactive
COc1ccc2[nH]c(C(=O)NCc3ccc4c(c3)OCO4)cc2c1	none
C#CCOc1ccc(/C=C2/C(=O)NN(c3ccc(F)cc3)C2=O)cc1OC	NS1 inh 3.5µM | NS1 inh valid inactive
O=C(NCC1CCCO1)c1cc([N+](=O)[O-])ccc1N1CCC(Cc2ccccc2)CC1 (centres undefined)	none (no result: NS1 inh, Shiga toxin inh, CHX counter)
Cc1cc(N(C)Cc2ccccc2)nc(-c2ccccc2)n1	none
C/C(CC(=O)Nc1ccc2c(c1)OCCO2)=N\NC(=O)C(=O)Nc1ccccc1C	none
O=C(NN=C1CCCC1)c1ccccc1OCc1ccc(Cl)cc1	none
c1ccc(CC2CNc3ccccc3CN2)cc1 (centres undefined)	NS1 inh 0.89µM | NS1 inh valid inactive
